# In PubChem BioAssay AID1508621 (National Center for Advancing Translational Sciences (NCATS), 2021):
# Records with an inconclusive call do not appear. A call without a number means that no potency is given here. The source made the active and inactive calls. The call rests on the fitted dose curve; in most records, active means well fitted inhibition curve with a large enough effect; inconclusive means small, poorly fitted or top-dose-only effect; inactive means no such curve, though single readings can be large or run the other way.
# Assay: Confirmatory qHTS for Identification of Small Molecule Inhibitors of Huntingtin Promoter Activity; further: nearly all actives have a fitted effect of over 65% in size
# Summary of the method: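 Plated reporter HEK293 cells (24 h) received library compounds at up to 57.5 uM final or 50 uM PTC124, incubated 24 h at 37C; firefly luciferase luminescence was then recorded with Dual-Glo reagent.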
# Potency means the concentration at half of the fitted maximal effect.
row,SMILES,Potency
1,CC(C)c1ccc(NC(=O)C2CCN(c3nc(-c4ccc(C(C)C)cc4)no3)CC2)cc1,0.0953 µM (active)
2,CCc1nc2ccc(C(=O)NCCc3ccc(OC)cc3OC)cc2nc1CC,inactive
3,O=C(C=Cc1ccc(CN(CCO)CCc2c[nH]c3ccccc23)cc1)NO,inactive
4,COc1ccccc1N1CCN(S(=O)(=O)c2ccc(F)c(C(=O)Nc3ccc(Cl)cc3C(F)(F)F)c2)CC1,inactive
5,Cc1cc(C)c(NS(=O)(=O)c2ccc(-c3cnc(C4CC4)o3)cc2)c(C)c1,0.675 µM (active)
6,Cn1c(=O)n(C)c2cc(NS(=O)(=O)c3ccc(F)cc3)ccc21,inactive
7,CCOc1ccccc1C(=O)Nc1nc2c(s1)CC(C)CC2 (stereo not drawn),inactive
8,Cc1ccc(CN(C(=O)c2ccc(OCC(C)C)cc2)c2ccccn2)o1,inactive
9,O=c1cc(-c2ccccc2)oc2cc(O)cc(O)c12,inactive
10,Cc1ccccc1NC(=O)c1c(NC(=O)C(F)(F)F)sc2c1CCCCC2,0.849 µM (active)
11,CCS(=O)(=O)N1CC(CC#N)(n2cc(-c3ncnc4[nH]ccc34)cn2)C1,inactive
12,CC(C)OCc1cc(CN2CCN(c3cccc(C(F)(F)F)c3)CC2)c(O)c2ncccc12,9.53 µM (active)
13,C=Cc1ccc(Cn2c(C(=O)O)c(CNCc3ccccc3)c3ccc(C)cc32)cc1,21.3 µM (active)
14,O=C(O)c1ccc2c(c1)N(Cc1ccc(F)cc1)C(=O)c1ccccc1S2=O (stereo not drawn),inactive
15,O=C(CCCCCCC(=O)Nc1ccccc1)NO,inactive
16,CCc1ccc2c(c1)-c1ccccc1S(=O)(=O)N2CC(=O)N1CCCCC1,inactive
17,CCCCN1CC(c2nc3ccccc3n2CCCCOc2ccc(C)c(C)c2)CC1=O (stereo not drawn),19 µM (active)
18,CSc1ccc(/C=C/c2nc3ccccc3n2S(=O)(=O)c2ccc(F)c(C)c2)cc1,inactive
19,Cn1c(=O)n(C)c2cc(NS(=O)(=O)c3ccccc3)c(NCc3ccccc3)cc21,inactive

row,SMILES,Potency
1,O=C(NCCC1=CCCCC1)c1ccc2c(c1)N(Cc1cccc(Cl)c1)C(=O)c1ccccc1S2(=O)=O,inactive
2,NC(=O)Nc1cc(-c2ccc(CN3CCOCC3)cc2)sc1C(N)=O,inactive
3,Cn1cc(CNCC2CCN(c3ncc(C(=O)NO)cn3)CC2)c2ccccc21,inactive
4,Cc1cc(Nc2sc(C(=O)c3ccc(F)cc3)c(N)c2C(=O)Nc2ccc(F)cc2)ccc1Cl,1.69 µM (active)
5,CCn1cc(C(=O)N2CCN(c3ccc(C)cc3)C(C)C2)c(=O)c2cc(S(=O)(=O)N3CCCC3)ccc21 (stereo not drawn),inactive
6,Cc1cc(C)cc(NC(=O)Nc2cccs2)c1,inactive
7,Cc1oc(-c2cccc(Cl)c2)nc1CN1CCC(C(=O)NCCCN2CCN(c3ccc(F)cc3)CC2)CC1,13.5 µM (active)
8,CC(=O)N1CCc2c(sc(NC(=O)CSc3ccccc3)c2-c2nc3ccccc3s2)C1,26.9 µM (active)
9,COc1ccc(C(=O)Nc2cccc(-c3cn4ccsc4n3)c2)c(OC)c1,inactive
10,COc1ccc(-n2c(/C=C/c3cccc4ccccc34)nc3ccccc3c2=O)cc1Cl,inactive
11,CC(=O)c1cccc(NS(=O)(=O)c2cccc(S(=O)(=O)c3ccc(Br)cc3)c2)c1,26.9 µM (active)
12,O=C(NCc1cccs1)c1ccc(Cn2c(SCc3ccc(F)cc3)nc3cccnc32)cc1,inactive
13,O=C(Nc1cccc(Cl)c1)c1c(NC(=O)C(F)(F)F)sc2c1CCCC2,4.26 µM (active)
14,O=C(CSc1nccn1Cc1ccco1)Nc1cc(C(F)(F)F)ccc1Cl,inactive
15,O=c1c(-c2ccc(O)cc2)coc2cc(O)ccc12,inactive
16,Cc1ccc(CN(C(=O)COc2cccc(Cl)c2)c2ccccn2)o1,inactive
17,O=c1c(O)c(-c2ccc(O)cc2)oc2cc(O)cc(O)c12,inactive
18,Cc1ccc(C)c(OCCCC(C)(C)C(=O)O)c1,inactive
19,CC(C)[C@H](CO)Nc1nc(Nc2ccc(C(=O)O)c(Cl)c2)c2ncn(C(C)C)c2n1,inactive
